Experimental data as given in PubChem BioAssay (NCI).
This is part of a sample that, as a whole, favours compounds with a hit. Of some 83,000 tested, about 20% had one in any assay.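 Single-concentration screen, 48 h exposure, 96-well plates. Endpoint: percent growth. Below 10 = active.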 Unmarked numbers belong to inactive results. Activity calls are given as the source filed them.

What follows are compounds tested on HL-60(TB) leukemia (assay: NCI-60 one-dose screen, 48 h (100 = growth as untreated, 0 = no growth, -100 = all killed)). Details: 10 µM unless noted.

Structure (SMILES) | growth
COc1ccc(-c2nc([C@@H](C)Sc3nc(N)cc(N)n3)c(C)s2)cc1OCCN1CCOCC1 | 105%
Nc1nc(Nc2ccccc2SSc2ccccc2Nc2nc(N)nc(-c3ccc(C(F)(F)F)cc3)n2)nc(-c2ccc(C(F)(F)F)cc2)n1 | -17% (active)
C#CCn1cnc2c(Nc3cccc(NC(=O)CCl)c3)ncnc21 | 7.89% (active)
Oc1c(Cl)cc(Cl)c2ccc(Cn3cc(-c4cccc(C(F)(F)F)c4)nn3)nc12 | -18.9% (active)
COc1c(CCC[P+](c2ccccc2)(c2ccccc2)c2ccccc2)cc2c(c1OC)OCO2 | 10.2%
Cc1cccc(-c2cc(O)c(C(=O)N3CCOCC3)s2)c1 | 24.5%
CSc1cnc2ccccc2n1 | 90.3%
COc1cc(C2Cc3ncccc3-c3[nH]c(=O)c4cccnc4c32)cc(OC)c1OC (stereo not given) | -2.08% (active)
CCN(CC)CCNc1ccc(C)c2sc3cc(C)ccc3c(=O)c12 | 64.1%
CCCOC(=O)c1c(C)n(C)c2scc[n+]12 | 92.6%
COc1ccc2oc(=O)cc(C(c3ccc[nH]3)c3ccc[nH]3)c2c1 | -20.2% (active)
O=C(c1c[nH]c2ccccc12)c1n[nH]c(=S)n1-c1ccc([N+](=O)[O-])cc1 | 61.4%
Nc1ccc(-c2cccs2)cc1NC(=O)c1ccc(CCCC(=O)Nc2ccc(C3CC3N)cc2)cc1 (stereo not given) | 66%
Fc1ccccc1C1c2ccccc2-c2nccn21 (stereo not given) | 76.5%
COc1cccc2c1O/C(=C\c1ccc([N+](=O)[O-])s1)C2=O | 39%
CCCCCC(=C/c1ccccc1)/C=N/N=C(N)N | -30.2% (active)
O=C(O)C(O)C(O)C(=O)O.[NH-]C1CCCCC1[NH-].[Pt+2] (stereo not given) | 104%
COC(=O)[C@]12CC[C@@H](C)[C@H](C)[C@@H]1C1=CC[C@@H]3[C@@]4(C)C[C@@H](OC(C)=O)[C@H](O)[C@@](C)(COC(C)=O)[C@@H]4[C@H](O)C[C@@]3(C)[C@]1(C)CC2 | -41.6% (active)

Structure (SMILES) | growth
COc1ccccc1N1C(=N)S/C(=C\c2ccc(OCc3ccccc3F)cc2)C1=O | 112%
C=C(C[C@@](O)(C(=O)Oc1ccccc1)C(=O)C1CCCCC1)c1ccccc1 | 112%
O=C1OCC2=C1C(c1cccc(Cl)c1)c1cc3c(cc1N2CCO)OCO3 (stereo not given) | -19.3% (active)
Cn1c(=O)c2c(nc3n(-c4ccc(Cl)cc4Cl)c(Sc4nc(-c5ccccc5)c(C#N)c(=O)[nH]4)cn23)n(C)c1=O | 76.5%
N#C/C(=C\C=C\c1ccc(-c2cc(Cl)ccc2Cl)o1)c1nc2ccccc2s1 | 97.7%
CCCCCCn1c(-c2ccc(C(=O)O/N=C(\N)c3ccc4c(c3)OCO4)cc2)nc(-c2ccccc2)c1-c1ccccc1 | -51.1% (active)
Cc1ccc(-c2c(Br)c(OC(=O)CO[C@@H]3C[C@H](C)CC[C@H]3C(C)C)c(-c3ccc(C)cc3C)c(Br)c2OC(=O)CO[C@H]2C[C@@H](C)CC[C@@H]2C(C)C)c(C)c1 | 101%
O=C(c1ccc(C(F)(F)F)c(Cl)c1)N(Cc1ccc(Cl)cc1)c1ccc(-c2cc(C(F)(F)F)[nH]n2)c(O)c1 | -14.9% (active)
O=C(O)c1cn(C2CC2)c2cc(N3CCN(C(=O)N/N=C/c4cccc5ccccc45)CC3)c(F)cc2c1=O | 97.8%
COc1cc(-c2nc(Nc3nc4ccccc4s3)[nH]c(=O)c2C#N)cc(OC)c1O | 98%
O=C(Nc1ccc(F)cc1)c1cc2ccccc2cc1O | 71.2%
COC(=O)c1cc2c3c(cc(O)c2[nH]1)N(C(=O)C1Cc2cc(OC)c(OC)c(OC)c2N1)CC3CCl (stereo not given) | -5.77% (active)
CCOC(=O)C1=C(C)N(C)C(=O)N(C)C1c1ccccc1 (stereo not given) | -4.05% (active)
CCOC(=O)c1nc(Nc2ccc(NC(=O)Nc3ccc(F)cc3)cc2)c2ccccc2n1 | 110%
CN1CC[C@H](c2c(O)cc(O)c3c(=O)cc(-c4ccccc4Cl)oc23)[C@H](O)C1 | -23.1% (active)
COc1ccc(/C=C/c2nc(Nc3ccc(S(=O)(=O)Nc4cc(C)on4)cc3)c3ccccc3n2)cc1 | 80.9%
Cc1cn(-c2cc(C(=O)Nc3cccc(-n4ccc5c(NC(=O)c6ccccc6)nccc54)c3)cc(C(F)(F)F)c2)cn1 | 3.73% (active)
